About 14,000 (4.5%) of roughly 310,000 compounds showed an effect of 50% or more. The effect is printed as a negative number. The entries come from a sample that favours strong results as a whole.
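Further: peak tail current of the secondary pulse compared with the same well before compound.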

human ether-à-go-go-related gene (hERG) potassium channel, sequence (Q12809 whole entry, looked up): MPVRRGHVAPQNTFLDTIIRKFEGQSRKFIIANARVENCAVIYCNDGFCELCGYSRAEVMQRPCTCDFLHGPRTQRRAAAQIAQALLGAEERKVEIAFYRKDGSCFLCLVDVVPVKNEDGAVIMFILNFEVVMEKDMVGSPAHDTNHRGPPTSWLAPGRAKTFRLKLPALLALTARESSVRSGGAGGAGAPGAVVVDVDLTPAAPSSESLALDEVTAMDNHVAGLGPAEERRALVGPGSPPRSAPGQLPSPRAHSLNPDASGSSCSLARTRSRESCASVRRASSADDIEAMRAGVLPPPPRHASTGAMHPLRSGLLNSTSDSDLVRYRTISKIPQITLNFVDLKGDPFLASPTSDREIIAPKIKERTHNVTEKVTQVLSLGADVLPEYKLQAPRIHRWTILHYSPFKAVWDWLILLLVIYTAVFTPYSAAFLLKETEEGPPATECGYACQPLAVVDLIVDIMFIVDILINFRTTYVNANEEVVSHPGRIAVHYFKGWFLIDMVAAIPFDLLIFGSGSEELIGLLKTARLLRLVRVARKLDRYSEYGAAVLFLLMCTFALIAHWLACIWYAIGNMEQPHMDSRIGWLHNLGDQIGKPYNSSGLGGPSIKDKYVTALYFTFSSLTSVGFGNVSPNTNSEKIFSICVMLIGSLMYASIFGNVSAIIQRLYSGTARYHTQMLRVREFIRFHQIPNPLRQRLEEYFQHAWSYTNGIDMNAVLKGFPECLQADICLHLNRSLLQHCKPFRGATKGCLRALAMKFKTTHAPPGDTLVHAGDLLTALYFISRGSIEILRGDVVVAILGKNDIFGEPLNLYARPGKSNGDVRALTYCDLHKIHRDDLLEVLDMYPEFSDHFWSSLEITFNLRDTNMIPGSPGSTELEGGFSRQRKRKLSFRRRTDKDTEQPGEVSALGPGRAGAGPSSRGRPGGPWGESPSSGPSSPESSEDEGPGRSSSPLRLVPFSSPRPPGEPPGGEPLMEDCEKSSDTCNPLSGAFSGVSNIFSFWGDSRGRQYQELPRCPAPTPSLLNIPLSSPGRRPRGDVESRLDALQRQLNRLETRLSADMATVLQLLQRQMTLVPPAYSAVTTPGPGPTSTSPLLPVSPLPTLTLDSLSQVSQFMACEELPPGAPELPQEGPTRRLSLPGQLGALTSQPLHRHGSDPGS

The assay addresses human ether-à-go-go-related gene (hERG) potassium channel (human, UniProt Q12809). The assay can be described thus: primary screen, population patch clamp on CHO cells stably expressing hERG; higher = less effect of the substance.
`CNC(=O)c1ccccc1Sc1ccccc1C#N`: the “hERG current change (%, negative = inhibition) at 10uM” value was 19.1%.
On to `CCCCCN=Cc1c(C)[nH]n(-c2nc3ccccc3s2)c1=O`, for which the “hERG current change (%, negative = inhibition) at 10uM” value is -65.5%.
With `COc1cccc(C2C(C#N)=C(N)Oc3cc(C)[nH]c(=O)c32)c1OC` (stereo not shown) the figure was -10.4%.
With `Cc1nn2c3ccccc3n(CC(=O)c3cccs3)c2nc1=O` the figure was 1.78%; with `O=c1oc2ccccc2cc1N1CCOCC1`, -7.08%.
The figure for `CCOc1ccccc1C1CC(=O)Nc2cc(OC)c(OC)cc21` (stereo not shown) is 13.2%.
As for `CCCCn1c(-c2cccc(Br)c2)nc2cc3[nH]c(=O)c(C(C)C)nc3cc21`, the “hERG current change (%, negative = inhibition) at 10uM” value is 4.08%.
The figure for `C=CCNC(=O)c1ccc(CN2CCC(Cc3ccccc3)CC2)cc1` is -66.8%; for `O=C(COc1ccccc1)Nc1ccc(Cl)cc1C(=O)c1ccccc1` it is 6.83%.
The figure for `C=CCOc1ccc2oc(=O)cc(C)c2c1` is -1.62%; for `CCN(CC)S(=O)(=O)c1cccc(NC(=S)NC(=O)/C=C/c2ccc(S(=O)(=O)N3CCOCC3)cc2)c1` it is -6.82%; for `CCn1cc(Br)c(C(=O)Nc2ccc(Cl)cc2Cl)n1` it is 7.24%.
With `COc1ccc(OCC(=O)Nc2ccc3c(c2)nc(CCN2CCOCC2)n3C)cc1`, the “hERG current change (%, negative = inhibition) at 10uM” value is -41%.
With `COc1ccc(C[C@H]2CN3C(=NC[C@@H]3Cc3ccc(O)cc3)N2C[C@H](C)NC(=O)CCC2CCCCC2)cc1`, the “hERG current change (%, negative = inhibition) at 10uM” value was -66.1%.
Take `COc1cc(OC)cc(-c2cc3nc4c(c(N5CCN(c6ncccn6)CC5)n3n2)CCCC4)c1`: the “hERG current change (%, negative = inhibition) at 10uM” value is listed as 4.89%.
The figure for `COc1ccc(-n2c(Cc3cccn3C)nnc2SCC(=O)NCc2ccco2)cc1` is -12.9%.
Turning to `O=c1[nH]c(CN2CCN(S(=O)(=O)c3ccc(Cl)cc3)CC2)nc2cc(Cl)ccc12`, the “hERG current change (%, negative = inhibition) at 10uM” value is -11.8%.
As to `CC1CCN(CCNC(=S)Nc2ccc(Cl)cc2)CC1`, the “hERG current change (%, negative = inhibition) at 10uM” value is -65.7%.
The figure for `Cc1ccc(-c2csc(NC(=O)c3c(C)noc3C)n2)cc1` is -31.7%.
With `Cc1nc(N2CCN(c3ccccn3)CC2)c2c(C)c(C(=O)Nc3ccccc3F)sc2n1` the figure was -55.3%.
Take `OCCC1CN(Cc2cccc3nonc23)CCN1Cc1ccsc1` (stereo not shown): the “hERG current change (%, negative = inhibition) at 10uM” value is -52.6%.
With `Cc1ccc(NC(=O)Cn2ccc([N+](=O)[O-])n2)cc1C` the figure was 14.2%.
Turning to `COc1cc(O)c(C(CCN2CCCC(C)C2)c2ccc(N(C)C)cc2)c(OC)c1` (stereo not shown), the “hERG current change (%, negative = inhibition) at 10uM” value is -29.5%.
The figure for `Cc1cc(=O)oc2c3c(cc(OCC(=O)NCc4ccncc4)c12)OC(C)(C)CC3` is -27.7%; for `COC(=O)N/N=C/c1ccccc1Cl` it is 19.4%; for `COc1ccc(C(=O)Nc2ccc(N3CCN(C(=O)c4ccccc4)CC3)cc2)cc1[N+](=O)[O-]` it is -67.2%.
`Cn1c(CNc2nc3ccccc3n2C)nc2ccccc21`: the “hERG current change (%, negative = inhibition) at 10uM” value was -15.2%.
The figure for `COc1ccccc1N1C(=O)c2cccc3c(N(C)CCO)ccc(c23)C1=O` is 5.75%; for `O=C(CC(C(=O)O)P(=O)(c1ccccc1)c1ccccc1)c1ccccc1` (stereo not shown) it is 24.3%.
The figure for `CC(C)N1CCC(N2CCN(Cc3cnc(-c4ccccc4)s3)CC2CCO)CC1` (stereo not shown) is -15.6%; for `COc1ccc(NC(=O)c2ccccc2OCc2c(C)noc2C)cc1OC` it is -37.5%.
The figure for `Cc1cc(Cl)c(OCCCN(C)C)c(Br)c1.O=C(O)C(=O)O` is -40.4%.
As for `COc1ccc(NC(=O)CCCN2C(=O)C(c3ccccc3)Oc3cccnc32)cc1OC` (stereo not shown), the “hERG current change (%, negative = inhibition) at 10uM” value turned out to be 1.23%.
As for `COc1ccc(CCNC(=O)COc2ccc(N(C)S(=O)(=O)c3ccc(C)cc3)cc2)cc1`, the “hERG current change (%, negative = inhibition) at 10uM” value was determined as 6.95%.
The figure for `O=C(Nc1ccccc1N1CCCC1)C1CCN(C(=O)c2ccc(F)cc2)CC1` is -27.8%; for `CCCc1cc(=O)oc2c3c(cc(OCC(=O)NCc4ccncc4)c12)OC(C)(C)CC3` it is -65%; for `COc1ccc(CCN2C(=O)CSC2c2cccc([N+](=O)[O-])c2)cc1OC` (stereo not shown) it is -3.39%.
In the case of `OC(CN1CCN(c2ccc(C(F)(F)F)cn2)CC1)c1ccccc1` (stereo not shown), the “hERG current change (%, negative = inhibition) at 10uM” value is reported as -26.5%.
As for `O=C(N/C(=C/c1ccco1)C(=O)N1CCCCCC1)c1ccccc1`, the “hERG current change (%, negative = inhibition) at 10uM” value is 13.2%.
With `COc1cccc(C2c3[nH]c4ccccc4c3C[C@H]3C(=O)N(CCCO)CC(=O)N23)c1OC` (stereo partly shown) the figure was -6.83%.
The figure for `O=C(NCCN1CCCCC1)c1cc(Cl)ccc1Cl` is 1.65%; for `CN(Cc1ccccc1)Cc1nc2c(c(=O)n(C)c(=O)n2C)n1Cc1ccccc1Cl` it is -5.6%; for `Br.CCCN(CCC)C1CCc2ccc(O)cc2C1` (stereo not shown) it is -70%.
On to `Cc1ccc(-n2cc(CNCCCN3CCCC3=O)c(-c3ccc(F)cc3)n2)cc1`, for which the “hERG current change (%, negative = inhibition) at 10uM” value is -72.1%.
With `CCOc1cccc(CN2CCC(N3CCC(C(=O)NCC4CCCO4)CC3)CC2)c1` (stereo not shown), the “hERG current change (%, negative = inhibition) at 10uM” value is reported as -10.5%.
With `Br.CCCCCCn1ccc(=N)cc1` the figure was 1.66%.
The figure for `O=C1/C(=C\c2cccnc2)CN(Cc2ccccc2)C/C1=C\c1cccnc1` is -29.4%.
The figure for `CC(=O)c1c(C)[nH]c(C(=O)OCc2cc(=O)n3cc(Br)ccc3n2)c1C` is -3.69%; for `O=C(C1CCCC1)N1CCCC(Nc2ccc(F)cc2)C1` (stereo not shown) it is -37.2%; for `Clc1ccc(Cn2ncc3c(N4CCOCC4)ncnc32)cc1` it is -16.2%.
`CCOC(=O)N1CCN(C(=O)CSCC(=O)Nc2nc(-c3ccccc3)cs2)CC1`: the “hERG current change (%, negative = inhibition) at 10uM” value is given as -50.5%.
The figure for `C=CCNC(=O)c1c(Cl)cnn1-c1ccc(C)cc1` is -4.22%; for `O=C(CSc1nnc(NC(=O)c2c(F)cccc2F)s1)NC1CC1` it is 21.9%; for `Cc1cc(NC(=O)c2ccc(Cl)cc2)ccc1NC(=O)c1ccccc1Cl` it is 9.97%.
`Cn1cc([C@@H]2C[C@H]3CN(Cc4cccc(Cl)c4)C(=O)[C@]34CCCN24)c2ccccc21`: the “hERG current change (%, negative = inhibition) at 10uM” value is -72.7%.
With `CC(OC(=O)c1ccc(S(=O)(=O)NCc2ccco2)cc1)C(=O)Nc1ccc(Cl)cn1` (stereo not shown) the figure was -39.8%; with `Cn1c2ccccc2c2cc(/C=C(\NC(=O)c3ccccc3)C(=O)O)ccc21`, 9.22%; with `COc1cc(Br)cc(/C=C/c2ccc3cccc(O)c3n2)c1OC`, 11.4%.
As to `CCOc1ccc(C(=O)NCC(=O)NC(C)c2ccc(-n3ccnc3)cc2)cc1OCC` (stereo not shown), the “hERG current change (%, negative = inhibition) at 10uM” value is listed as -77.4%.
With `O.O=C([O-])c1ccn2c(C(=O)c3ccccc3)c(-c3ccccc3)cc2c1` the figure was 12.8%.
With `COC(=NC1CCCC1)C(O)c1c[nH]c2ccccc12` (stereo not shown) the figure was -1.61%; with `Cc1cccc(-c2nc3c(c(=O)c4ccccc4n3C)c(=O)n2-c2ccccc2)c1`, 14%.
With `Cc1ccc(Nc2c(-c3ccco3)nc3ccccn23)cc1` the figure was 2.78%; with `CSc1nc(NCc2ccco2)c2ccccc2n1`, 2.5%; with `C=C[C@@]1(C)CC(=O)[C@]2(O)[C@@]3(C)[C@@H](O)CCC(C)(C)[C@@H]3[C@H](OC(C)=O)[C@H](O)[C@@]2(C)O1`, 7.62%.
Consider `Fc1ccccc1CSc1ncnc2sc3c(c12)CCCC3`, for which the “hERG current change (%, negative = inhibition) at 10uM” value is listed as 2.75%.
The figure for `O=C(COC(=O)c1ccc([N+](=O)[O-])cc1)Nc1cccnc1Cl` is -1.85%; for `Cc1cccc2sc(N(CCN3CCOCC3)C(=O)CCS(=O)(=O)c3ccccc3)nc12.Cl` it is -13.3%.
With `COc1ccc(CCCNC(=O)C2CCC(=O)N(CCc3cccc(F)c3)C2)cc1` (stereo not shown) the figure was -53.1%; with `Cc1[nH]c2ccccc2c1CN1CCc2ccccc2C1`, -12.9%; with `COc1cccc(C(=O)N(C)CC(=O)Nc2ccc(F)c(F)c2F)c1`, 11.4%.
Regarding `Cc1ccc(CCNC(=O)CN2CCN(Cc3ccccc3F)C2=O)cc1`, the “hERG current change (%, negative = inhibition) at 10uM” value was -8.3%.
Turning to `CCOC(=O)N1CCN(S(=O)(=O)c2ccc([N+](=O)[O-])cc2)CC1`, the “hERG current change (%, negative = inhibition) at 10uM” value was determined as -23.9%.
As to `CC(C)c1onc(C(=O)N2CCN(c3ccccc3)CC2)c1[N+](=O)[O-]`, the “hERG current change (%, negative = inhibition) at 10uM” value is 14.1%.
On to `COC(=O)c1ccc(CSc2ccc3nnc(-c4ccc(OC)cc4)n3n2)o1`, for which the “hERG current change (%, negative = inhibition) at 10uM” value was -44.2%.
Turning to `COc1ccc(-c2cc(=Nc3c(C)n(C)n(-c4ccccc4)c3=O)c3ccccc3o2)cc1`, the “hERG current change (%, negative = inhibition) at 10uM” value was -68.1%.
With `COc1cccc(CNC(=O)C2CCC(=O)N(CCc3cccc(F)c3)C2)c1` (stereo not shown) the figure was -13%; with `COc1ccc(NC(=O)CC(c2ccc(F)cc2)c2ccc(OC(C)C)cc2)cc1` (stereo not shown), 3.91%; with `COc1cccc(-n2nc(C(=O)N3CCN(Cc4ccccc4)CC3)c3ccccc3c2=O)c1`, -50.3%.
On to `O=C(NCCOCCOCCNC(=O)c1ccccc1)c1ccccc1`, for which the “hERG current change (%, negative = inhibition) at 10uM” value is given as 12.7%.
With `CCN(Cc1ccc(OC)c(COC)c1)CC1CCCN(CCc2cccc(F)c2)C1` (stereo not shown) the figure was -67.7%.
With `CCOC(=O)C1(CCc2ccccc2)CCN(C(=O)C(C)n2cncn2)CC1` (stereo not shown) the figure was -14.3%.
With `COc1ccc(N2CCC(CNC(=O)Nc3ccc(C)c(C)c3)C2)cc1` (stereo not shown) the figure was 11.4%; with `O=C(Cn1ncc2c3ccccc3n(Cc3ccccc3F)c2c1=O)NCCN1CCOCC1`, -55.2%; with `Cc1noc(C)c1-c1nnc(-c2ccc(C(F)(F)F)cc2)o1`, 4.76%.
`O=C(c1cc2ccccc2oc1=O)N(Cc1ccco1)CC1CCCO1` (stereo not shown): the “hERG current change (%, negative = inhibition) at 10uM” value was 6.96%.
In the case of `COCCn1c(-c2ccc(OC)cc2)cnc1SCC(=O)Nc1cccc2ccccc12`, the “hERG current change (%, negative = inhibition) at 10uM” value was -21.8%.
Consider `Cc1csc(NC(=O)C2CCN(S(=O)(=O)c3cccs3)CC2)n1`, for which the “hERG current change (%, negative = inhibition) at 10uM” value is -27.3%.
Take `CCCCn1c(N)c(N(CC(C)C)C(=O)CCCc2cccs2)c(=O)[nH]c1=O`: the “hERG current change (%, negative = inhibition) at 10uM” value is listed as -9.44%.
As to `Cc1ccccc1-c1nc(CN2CCC(C(=O)NCCCN3CCCC3)CC2)c(C)o1`, the “hERG current change (%, negative = inhibition) at 10uM” value is 14.4%.
With `CC(C)CNS(=O)(=O)c1ccc(OCC(=O)NCc2ccco2)cc1`, the “hERG current change (%, negative = inhibition) at 10uM” value turned out to be -11.6%.

For the origin of these results see PMC4336329 (PLoS ONE, 2015).
